Measurements: ChEMBL document CHEMBL2218924, “A broad activity screen in support of a chemogenomic map for kinase signalling research and drug discovery” (Biochem J, 2013)

biological target: Serine/threonine-protein kinase WNK2 (Homo sapiens) (UniProt Q9Y3S1); settings: at 1 µM
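Further: residual WNK2 kinase activity expressed as percent of uninhibited control, assayed in MOPS buffer at pH 7.0 containing EDTA.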

Chain of Serine/threonine-protein kinase WNK2 (Homo sapiens) (Q9Y3S1 whole entry): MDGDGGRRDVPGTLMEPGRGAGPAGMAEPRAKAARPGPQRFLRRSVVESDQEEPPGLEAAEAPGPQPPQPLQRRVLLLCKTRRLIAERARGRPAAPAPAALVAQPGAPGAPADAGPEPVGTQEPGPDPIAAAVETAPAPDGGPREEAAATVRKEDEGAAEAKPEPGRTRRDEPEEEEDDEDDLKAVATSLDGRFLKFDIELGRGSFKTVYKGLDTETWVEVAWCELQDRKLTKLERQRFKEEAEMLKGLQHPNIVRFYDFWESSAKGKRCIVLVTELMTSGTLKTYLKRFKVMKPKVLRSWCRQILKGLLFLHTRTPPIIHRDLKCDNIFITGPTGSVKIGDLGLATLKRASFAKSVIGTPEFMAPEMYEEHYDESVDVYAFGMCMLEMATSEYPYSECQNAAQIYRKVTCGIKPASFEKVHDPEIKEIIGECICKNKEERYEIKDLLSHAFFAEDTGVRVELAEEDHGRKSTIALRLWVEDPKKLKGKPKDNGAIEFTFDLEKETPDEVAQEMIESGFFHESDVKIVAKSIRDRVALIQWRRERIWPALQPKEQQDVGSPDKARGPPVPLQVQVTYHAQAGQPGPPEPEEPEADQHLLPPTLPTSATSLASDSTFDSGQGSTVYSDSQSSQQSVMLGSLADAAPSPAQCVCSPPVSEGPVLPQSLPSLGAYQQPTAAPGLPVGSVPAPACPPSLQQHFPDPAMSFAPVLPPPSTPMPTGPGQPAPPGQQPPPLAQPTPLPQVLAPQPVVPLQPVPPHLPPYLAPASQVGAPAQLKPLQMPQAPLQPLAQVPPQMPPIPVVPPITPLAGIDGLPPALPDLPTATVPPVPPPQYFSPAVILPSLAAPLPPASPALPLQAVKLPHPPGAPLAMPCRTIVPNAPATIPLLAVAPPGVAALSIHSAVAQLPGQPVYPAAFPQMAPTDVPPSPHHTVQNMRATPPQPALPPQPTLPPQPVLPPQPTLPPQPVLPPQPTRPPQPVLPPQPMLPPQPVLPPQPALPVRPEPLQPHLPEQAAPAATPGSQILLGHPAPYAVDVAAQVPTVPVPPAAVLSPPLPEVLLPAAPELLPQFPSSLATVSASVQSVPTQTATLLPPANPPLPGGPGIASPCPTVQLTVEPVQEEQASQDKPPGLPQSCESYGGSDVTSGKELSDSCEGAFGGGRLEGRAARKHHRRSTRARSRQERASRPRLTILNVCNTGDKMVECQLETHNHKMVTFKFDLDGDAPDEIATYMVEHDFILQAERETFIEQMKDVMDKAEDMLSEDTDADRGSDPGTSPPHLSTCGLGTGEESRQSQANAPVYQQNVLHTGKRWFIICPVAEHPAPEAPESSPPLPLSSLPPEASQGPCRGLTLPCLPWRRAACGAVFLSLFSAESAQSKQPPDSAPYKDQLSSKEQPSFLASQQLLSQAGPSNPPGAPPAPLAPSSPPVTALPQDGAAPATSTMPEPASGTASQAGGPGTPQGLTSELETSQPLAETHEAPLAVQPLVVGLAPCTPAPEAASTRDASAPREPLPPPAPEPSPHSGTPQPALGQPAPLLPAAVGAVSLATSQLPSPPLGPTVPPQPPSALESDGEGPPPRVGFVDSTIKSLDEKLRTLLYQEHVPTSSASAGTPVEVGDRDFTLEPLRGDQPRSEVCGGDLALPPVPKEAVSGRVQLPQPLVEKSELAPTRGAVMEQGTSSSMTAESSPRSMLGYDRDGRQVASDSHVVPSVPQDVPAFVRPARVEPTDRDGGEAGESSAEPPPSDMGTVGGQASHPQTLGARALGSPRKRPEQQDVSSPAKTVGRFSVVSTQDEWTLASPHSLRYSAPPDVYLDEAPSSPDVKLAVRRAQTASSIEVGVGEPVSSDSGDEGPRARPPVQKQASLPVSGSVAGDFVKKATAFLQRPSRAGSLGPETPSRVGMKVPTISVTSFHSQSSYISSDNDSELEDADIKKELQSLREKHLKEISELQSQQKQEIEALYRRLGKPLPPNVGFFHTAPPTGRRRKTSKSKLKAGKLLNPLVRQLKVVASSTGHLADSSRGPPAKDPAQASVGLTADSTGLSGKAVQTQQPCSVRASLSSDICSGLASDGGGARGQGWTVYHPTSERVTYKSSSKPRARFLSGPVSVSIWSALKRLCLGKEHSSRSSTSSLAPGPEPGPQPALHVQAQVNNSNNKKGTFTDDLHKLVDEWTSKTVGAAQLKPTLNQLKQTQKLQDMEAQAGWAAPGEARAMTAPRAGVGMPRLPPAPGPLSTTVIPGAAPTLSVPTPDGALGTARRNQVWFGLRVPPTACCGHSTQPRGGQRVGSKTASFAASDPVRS

Residual activity, inactive:
c1ccc(-c2n[nH]cc2-c2ccnc3ccccc23)nc1 105%, Cn1nc2c3c(cccc31)C(=O)c1ccccc1-2 93%, COc1ccc(CNc2nc(N(CCO)CCO)nc3c2ncn3C(C)C)cc1 88%, CO[C@@H]1[C@H](N(C)C(=O)c2ccccc2)C[C@H]2O[C@]1(C)n1c3ccccc3c3c4c(c5c6ccccc6n2c5c31)C(=O)NC4 90%, C[C@@H](N)[C@H]1CC[C@H](C(=O)Nc2ccncc2)CC1 95%, Cc1cccc(-c2[nH]c(C(C)(C)C)nc2-c2ccc3c(c2)OCO3)n1 106%, Cc1cc(Nc2nc(-c3ccccc3)nc3ccccc23)n[nH]1 74%, O=C1Nc2ccc(Br)cc2/C1=C\c1cc2c([nH]1)CCCC2 110%, Cc1cc2ncc(-c3ccccc3)nc2cc1C 99%, CCN(CC)C(=O)c1ccc(Nc2nc(OCC3CCCCC3)c3nc[nH]c3n2)cc1 96%, O=C1c2ccccc2-[n+]2ccc3c([nH]c4ccccc43)c21 95%, Cc1ccc(S(=O)(=O)/C=C/C#N)cc1 94%, c1ccc2c(-c3ccncc3)c[nH]c2c1 107%, c1ccc(-c2n[nH]c3c2oc2ccccc23)cc1 114%, CO[C@H]1C[C@@H]2CC[C@@H](C)[C@@](O)(O2)C(=O)C(=O)N2CCCC[C@H]2C(=O)O[C@H]([C@H](C)C[C@@H]2CC[C@@H](O)[C@H](OC)C2)CC(=O)[C@H](C)/C=C(\C)[C@@H](O)[C@@H](OC)C(=O)[C@H](C)C[C@H](C)/C=C/C=C/C=C/1C 96%, Nc1cccc(-c2cc3c(Oc4cccc(O)c4)ncnc3[nH]2)c1 88%, COc1ccc(S(=O)(=O)N(CCO)c2ccccc2CN(C)C/C=C/c2ccc(Cl)cc2)cc1 100%, O=C1Nc2ccccc2/C1=C1/Nc2ccccc2/C1=N\OCCC(O)CO (stereo not drawn) 71%, COc1cc2ncnc(Nc3ccc(NC(=O)c4ccccc4)cc3)c2cc1OC 52%, Ic1cccc(CSc2nnc(-c3ccncc3)o2)c1 87%, O=C(Nc1cccc(Nc2cc(Nc3cccc(C(F)(F)F)c3)ncn2)c1)C1CC1 103%, O=[N+]([O-])c1ccc(-c2nc(-c3ccc(F)cc3)c(-c3ccncc3)[nH]2)cc1 102%, O=Nc1c(-c2c(O)[nH]c3ccccc23)[nH]c2ccccc12 90%, CN(C)CCCn1cc(C2=C(c3c[nH]c4ccccc34)C(=O)NC2=O)c2ccccc21 120%, O=C1Nc2cc(Br)ccc2/C1=C1/Nc2ccccc2/C1=N\O 89%, O=C1NC(=O)/C(=C/c2ccc3c(c2)OC(F)(F)O3)S1 114%, Nc1n[nH]c2nnc(-c3c(-c4ccccc4)nn4ccccc34)cc12 88%, Cn1cnc2cc3c(Nc4cccc(Br)c4)ncnc3cc21 105%
